Assay outcomes: PubChem BioAssay, National Center for Advancing Translational Sciences (NCATS)
RORg inh = qHTS for inhibitors of ROR gamma transcriptional activity; Nuclear receptor ROR-gamma (Mus musculus), P51450; Drosophila S2 Gal4-RORgamma UAS-luciferase reporter, 20 h; Potency, µM (top dose mostly 53.6 µM), hits mostly inhibitors; hit rate 5.4% among 310,000; AID 2551, 2010; note: nearly all actives have a fitted effect of over 60% in size
Target sequence (P51450 whole entry, looked up, the tested form may be a part): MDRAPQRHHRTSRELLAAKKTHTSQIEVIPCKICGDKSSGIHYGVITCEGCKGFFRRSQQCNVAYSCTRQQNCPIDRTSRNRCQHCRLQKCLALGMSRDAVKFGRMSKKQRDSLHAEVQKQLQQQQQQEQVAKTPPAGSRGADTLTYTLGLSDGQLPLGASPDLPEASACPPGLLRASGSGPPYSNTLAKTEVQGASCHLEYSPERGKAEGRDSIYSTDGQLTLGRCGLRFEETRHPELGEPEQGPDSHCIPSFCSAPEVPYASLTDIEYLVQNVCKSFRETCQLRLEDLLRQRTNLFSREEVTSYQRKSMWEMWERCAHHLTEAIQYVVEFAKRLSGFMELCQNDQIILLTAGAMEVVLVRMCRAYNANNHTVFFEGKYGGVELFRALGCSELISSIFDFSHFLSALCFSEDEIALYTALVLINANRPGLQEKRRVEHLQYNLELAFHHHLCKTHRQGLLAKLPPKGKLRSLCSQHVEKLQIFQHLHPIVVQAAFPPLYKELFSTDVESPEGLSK
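Using a luciferase readout, inhibitors were identified by reduced reporter activity in Drosophila cells coexpressing a copper-inducible Gal4–ROR gamma fusion and UAS-driven Photinus luciferase, incubated 20 hr after 700 uM copper sulfate.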
ELG1 DNA repair = qHTS screen for small molecules that inhibit ELG1-dependent DNA repair in human embryonic kidney (HEK293T) cells expressing luciferase-tagged ELG1 | HEK293T ELG1-luciferase reporter, luminescence, 16 h; DNA damage induced by 5-fluorouridine | AID 504467, 2011 | hit rate 2.3% among 330,000 | Potency, µM (series often up to 46.1 µM), usual class: inhibitors; note: nearly all actives have a fitted effect of over 55% in size
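5-Fluorouridine DNA damage + compound/DMSO, 2,000 cells/well, 16 h, 37 °C/5% CO2. ONE-Glo, 30 min RT, luminescence. Readout = decrease in reporter signal.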
12-LOX inh = Primary qHTS assay for inhibitors of human arachidonate 12S-lipoxygenase (ALOX12): Round 2; purified 12hLO, xylenol orange hydroperoxide absorbance; AID 1671190, 2021; Potency, µM (highest dose often 108 µM), most hits filed as inhibitors; Polyunsaturated fatty acid lipoxygenase ALOX12 (Homo sapiens), P18054; hit rate 1.1% among 580,000
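Purified human 12hLO (150 nM final) in 25 mM Hepes, 0.01% Triton X-100, pH 7.0 was preincubated 15 min at room temperature with compound. Then 40 uM arachidonic acid was added, 30 min. Hydroperoxide was read by Fe-XO absorbance ratio 573/405 nm.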
Gal4-VP16 FLuc = VP16 counterscreen qHTS for inhibitors of ROR gamma transcriptional activity; Drosophila S2 Gal4-VP16 UAS-luciferase, luminescence, 20 h; Potency, µM (highest dose often 53.6 µM), hits mostly inhibitors; hit rate 3.5% among 310,000;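 note: Gal4-VP16 expression switched on by copper sulfate through the metallothionein promoter; nearly all actives have a fitted effect of over 50% in size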
TDP1 cell CPT = qHTS for Inhibitors of human tyrosyl-DNA phosphodiesterase 1 (TDP1): qHTS in cells in presence of CPT. chicken DT40 Tdp1-/-;hTDP1 cells + 20 nM CPT, ATP luminescence, 48 h. Potency, µM (doses to about 46.2 µM), usual class: inhibitors. hit rate 12% among 420,000. AID 686979, 2013; note: nearly all actives have a fitted effect of over 55% in size
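Chicken DT40 Tdp1-/- cells stably complemented with human TDP1 were seeded at 400 cells/well in medium containing 20 nM camptothecin, exposed to pin-transferred compounds, and grown at 37 °C for at least 48 hr. Viability was read as ATP luminescence.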
DT40 TDP1 no CPT = qHTS for Inhibitors of human tyrosyl-DNA phosphodiesterase 1 (TDP1): qHTS in cells in absence of CPT. hit rate 15% among 420,000. DT40 Tdp1-/- hTDP1 cells, no CPT, ATP luminescence, 48 h. Potency, µM (series often up to 46.2 µM), most hits filed as inhibitors; note: nearly all actives have a fitted effect of over 55% in size
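Chicken DT40 Tdp1-/- cells stably complemented with human TDP1 were seeded at 400 cells/well with DMSO in place of 20 nM camptothecin. After compound pinning, cells grew at least 48 hr at 37 °C; viability read by CellTiter-Glo luminescence.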
Of the large screens only hits and unclear results are named; the others gave an inactive call. An excerpt weighted towards active compounds, which were near 15% of everything screened. Calls come from the whole dose curve; as a rule, active = well fitted curve in the direction sought with a large enough effect; inconclusive = small, poorly fitted or top-dose-only effect, or another doubt; inactive = no such curve, though single readings can be large; an effect the other way counts as inactive or inconclusive.

Cc1ccc(C(=O)OCC(=O)N2CCOCC2)cc1	ELG1 DNA repair inconclusive
Cc1ccc(-c2c[n+](CC(=O)N3c4ccccc4Sc4ccccc43)c3n2CCC3)cc1	ELG1 DNA repair inconclusive, 12-LOX inh inconclusive, Gal4-VP16 FLuc inconclusive, TDP1 cell CPT 5.2µM, DT40 TDP1 no CPT 5.2µM
CN(C)c1ccc(C(=O)N2CCC(Cc3ccccc3)CC2)cc1	none (no result: RORg inh, ELG1 DNA repair, Gal4-VP16 FLuc, TDP1 cell CPT, DT40 TDP1 no CPT)
O=C(NCC1CCCO1)c1ccccc1-c1nc(-c2ccc(Cl)cc2)no1 (centres undefined)	RORg inh inconclusive, ELG1 DNA repair inconclusive, TDP1 cell CPT 18µM, DT40 TDP1 no CPT 18µM
CCN(CC)c1ccc(S(=O)(=O)N2CCCCC2)cc1NC(=O)C1CSC2(C)CCC(=O)N12 (centres undefined)	ELG1 DNA repair inconclusive, TDP1 cell CPT inconclusive, DT40 TDP1 no CPT 9.2µM (no result: RORg inh, Gal4-VP16 FLuc)
CC(C)CCN1CCn2c(nnc2-c2ccccc2)C1	none (no result: RORg inh, ELG1 DNA repair, Gal4-VP16 FLuc, TDP1 cell CPT, DT40 TDP1 no CPT)
CC(C)(CO)NC(=O)C12CC3CC(CC(C3)C1)C2	none (no result: RORg inh, ELG1 DNA repair, Gal4-VP16 FLuc, TDP1 cell CPT, DT40 TDP1 no CPT)
N#Cc1cc(C(=O)c2ccccc2O)cn(-c2ccc(C(=O)O)cc2)c1=O	none (no result: RORg inh, ELG1 DNA repair, Gal4-VP16 FLuc, TDP1 cell CPT, DT40 TDP1 no CPT)
COc1cccc(CNc2nc3cc(-c4cccc(Cl)c4)sc3c(=O)n2C)c1	none (no result: RORg inh, ELG1 DNA repair, Gal4-VP16 FLuc)
Cc1cccc(/C(N)=N/OC(=O)N2CCOCC2)c1	TDP1 cell CPT 16.4µM, DT40 TDP1 no CPT 18.4µM
CCOC(=O)c1c(C)oc2ncnc(Nc3ccc(CC)cc3)c12	DT40 TDP1 no CPT inconclusive (no result: RORg inh, ELG1 DNA repair, Gal4-VP16 FLuc)
C=CCNC(=O)c1cccn2nccc12	none (no result: RORg inh, ELG1 DNA repair, Gal4-VP16 FLuc, TDP1 cell CPT, DT40 TDP1 no CPT)
Cc1noc(C)c1COc1ccccc1C(=O)N1CCN(S(=O)(=O)c2ccc(F)c(F)c2)CC1	none (no result: RORg inh, ELG1 DNA repair, Gal4-VP16 FLuc)
Cc1cc[n+](CC(=O)c2ccc(F)cc2)cc1	none (no result: RORg inh, ELG1 DNA repair, 12-LOX inh, Gal4-VP16 FLuc)
O=C(NCCn1c(=O)c(=O)[nH]c2ccccc21)C1CC(=O)N(c2n[nH]c3ccccc23)C1 (centres undefined)	none (no result: RORg inh, ELG1 DNA repair, Gal4-VP16 FLuc, TDP1 cell CPT, DT40 TDP1 no CPT)
O=C(O)COc1ccccc1C=NNc1ccc([N+](=O)[O-])cc1S(=O)(=O)Nc1ccc(Cl)cc1	12-LOX inh 35µM (no result: RORg inh, Gal4-VP16 FLuc)
COCCC(=O)N[C@@H]1CN(Cc2cccnc2)C[C@H]1CN(C)C	none (no result: RORg inh, ELG1 DNA repair, Gal4-VP16 FLuc, TDP1 cell CPT, DT40 TDP1 no CPT)
O=C(c1cc(-c2cccs2)nc2ccccc12)N1CCC1	none (no result: RORg inh, ELG1 DNA repair, Gal4-VP16 FLuc, TDP1 cell CPT, DT40 TDP1 no CPT)
C=C(C)Cn1c(SCC(=O)c2ccc(OC)cc2)nc2sc3c(c2c1=O)CCCC3	TDP1 cell CPT 10.3µM, DT40 TDP1 no CPT 11.6µM (no result: RORg inh, ELG1 DNA repair, Gal4-VP16 FLuc)
COc1ccccc1OCc1nc2c(n1Cc1ccccc1)C(=O)N(Cc1ccccc1F)CCN2	none (no result: RORg inh, ELG1 DNA repair, Gal4-VP16 FLuc, TDP1 cell CPT, DT40 TDP1 no CPT)
COc1cc2nc(N(CCCN(C)C)C(=O)c3ccc(S(=O)(=O)N(C)C4CCCCC4)cc3)sc2cc1OC	TDP1 cell CPT inconclusive, DT40 TDP1 no CPT 16µM (no result: RORg inh, Gal4-VP16 FLuc)
Cc1ccc2nc(/C(C#N)=C\c3cccc(OCc4ccc(F)cc4)c3)[nH]c2c1	none (no result: RORg inh, ELG1 DNA repair, Gal4-VP16 FLuc, TDP1 cell CPT, DT40 TDP1 no CPT)
CCc1ccc2nc(N(CCCN(C)C)C(=O)c3ccc(S(=O)(=O)N4CCc5ccccc5C4)cc3)sc2c1	RORg inh inconclusive, Gal4-VP16 FLuc inconclusive, TDP1 cell CPT 5.2µM, DT40 TDP1 no CPT 5.2µM
